# Results reported in PubChem BioAssay (EPA / NIEHS).
# Inconclusive results are not listed. Some compounds were tested as several samples or in several runs, with calls that do not always agree. The source made the active and inactive calls. How the source made its calls, unless noted: active means hit-call score of the fitted dose curve at least 0.9, where 1 is the maximum; inconclusive means response in the unintended direction; inactive means score below 0.9.
# Key:
# [1] = ATG_GAL4_TRANS: Attagene TRANS-FACTORIAL HepG2 Assay for GAL4 (Internal Marker) (AID 2282976); details: HepG2 Attagene TRANS GAL4 internal marker reporter
# Method in brief: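 In transfected human HepG2 liver cells dosed 24 h, GAL4 reporter mRNA serves as a baseline marker. Detection by RT-PCR with fluorescent capillary electrophoresis, activity fitted upward relative to DMSO.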
# [2] = biological target: Oxysterols receptor LXR-alpha (Homo sapiens) (UniProt Q13133); assay: ATG_LXRa_TRANS: Attagene TRANS-FACTORIAL HepG2 Assay for human Liver X Receptor alpha (LXRa) (AID 2282980); details: HepG2 Attagene TRANS reporter, LXRa transactivation
# Method in brief: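 Chemical-induced reporter mRNA measured by RT-PCR with fluorescent labelling and capillary electrophoresis after 24 h dosing of transiently transfected HepG2 cells expressing exogenous NR-Gal4 chimeras; increases scored against DMSO baseline.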
# [3] = biological target: Cellular tumor antigen p53 (Homo sapiens) (UniProt P04637); assay: ATG_p53_CIS: Attagene CIS-FACTORIAL HepG2 Assay for human p53 Transcription Factor (AID 2282994; active means hit-call score of the fitted dose curve at least 0.9, where 1 is the maximum; inactive means score below 0.9); details: HepG2 p53 cis-element reporter, Attagene mRNA; actives raise or lower the signal
# Method in brief: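 HepG2 cells transiently transfected with cis-regulated multiple reporter transcription units, dosed 24 h. Reporter mRNA measured by RT-PCR, 6-FAM primer extension, HpaI digestion and capillary electrophoresis; bidirectional fit relative to DMSO.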
# [4] = biological target: human RAR-related Orphan Receptor beta (RORb), RORB (gene 6096) (UniProt Q92753); assay: ATG_RORb_TRANS: Attagene TRANS-FACTORIAL HepG2 Assay for human RAR-related Orphan Receptor beta (RORb) (AID 2283010)
# Method in brief: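 HepG2 cells transiently transfected with GAL4-UAS reporter units expressing chimeric NR-Gal4 protein; reporter mRNA measured 24 h after dosing by RT-PCR, 6-FAM labelling and capillary electrophoresis. Gain-of-signal fitted relative to DMSO baseline.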
# [5] = biological target: human RAR-related Orphan Receptor gamma (RORg), RORC (gene 6097) (UniProt P51449); assay: ATG_RORg_TRANS: Attagene TRANS-FACTORIAL HepG2 Assay for human RAR-related Orphan Receptor gamma (RORg) (AID 2283011)
# Method in brief: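 Reporter transcripts from a transfected RORg-GAL4 chimera in HepG2 cells were quantified 24 h after dosing by RT-PCR, 6-FAM labelling, HpaI digestion and capillary electrophoresis; increases over DMSO baseline were fitted.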
# [6] = TOX21_p53_BLA_p2_viability: Viability Assessment in the Tox21 HCT-116 p53 Agonism Beta-lactamase Assay, Phase 2 (AID 2283591);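 further: compound exposure lasted 16 h at 37 °C; actives lower the ATP signal meaning cytotoxicity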
# Method in brief: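 HCT-116 p53-bla cells (4000/well) rested 5 h at 37C, then received compounds in DMSO (217-fold dilution) for 16 h at 37C, 5% CO2. After the CCF4 read, CellTiter-Glo was added; ATP luminescence was read after 30 min at room temperature.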
# [7] = TOX21_p53_BLA_p3_viability: Viability Assessment in the Tox21 HCT-116 p53 Agonism Beta-lactamase Assay, Phase 3 (AID 2283593);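 further: cells exposed to compound for 16 h before reading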
# Method in brief: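 HCT-116 cells (4000/well) rested 5 h at 37C, then got DMSO compounds by pin tool (217-fold dilution) for 16 h at 37C, 5% CO2. After the bla read, CellTiter-Glo was added and luminescence read at 30 min, room temperature.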
# [8] = TOX21_p53_BLA_p4_viability: Viability Assessment in the Tox21 HCT-116 p53 Agonism Beta-lactamase Assay, Phase 4 (AID 2283597);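 further: hits lower the luminescence signal meaning cytotoxicity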
# Method in brief: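 Following a 16 h exposure at 37C, the treated HCT116 wells were first read for the FRET ratio. They were then lysed with CellTiter-Glo, and ATP luminescence was recorded after 30 min at room temperature.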
# [9] = biological target: Bile acid receptor (Homo sapiens) (UniProt Q96RI1); assay: ATG_IR1_CIS: Attagene CIS-FACTORIAL HepG2 Assay for human Nuclear Receptor Subfamily 1 Group H Member 4 (NR1H4), IR1 submotif (AID 2282946; active means hit-call score of the fitted dose curve at least 0.9, where 1 is the maximum; inactive means score below 0.9); details: IR1 reporter transcription, actives raise or lower the signal
# Method in brief: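 Transient MRTU transfection, HepG2; 24 h dosing; RNA → RT-PCR → 6-FAM primer extension → HpaI digest → capillary electrophoresis fluorescence. Gain/loss of signal fitted relative to DMSO.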
# [10] = biological target: Glucocorticoid receptor (Homo sapiens) (UniProt P04150); assay: ATG_GR_TRANS: Attagene TRANS-FACTORIAL HepG2 Assay for human Glucocorticoid Receptor (GR) (AID 2282978); details: HepG2 Attagene TRANS GR reporter, mRNA transcription;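 further: activators score as hits since higher reporter transcript over DMSO is fitted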
# Method in brief: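 In this trans-factorial format, exogenous NR-GAL4 chimeric proteins in transfected HepG2 cells regulate GAL4-UAS reporter transcription. After 24 h treatment, reporter mRNA induction relative to DMSO is read by RT-PCR and capillary electrophoresis.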
# [11] = ATG_XTT_Cytotoxicity: Cytotoxicity Assessment in the Attagene TRANS-FACTORIAL HepG2 Assay (AID 2283584);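 on AC50: cells exposed to compound for 24 h before reading; active means loss of viability signal versus DMSO baseline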
# Method in brief: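 Viability endpoint from XTT after 24 h chemical exposure of reporter-transfected human HepG2 liver cells; signal loss fitted relative to DMSO negative control.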
# [12] = biological target: Nuclear receptor subfamily 1 group I member 3 (Homo sapiens) (UniProt Q14994); assay: ATG_CAR_TRANS: Attagene TRANS-FACTORIAL HepG2 Assay for human Constitutive Androstane Receptor (CAR) (AID 2282969); details: HepG2 Attagene TRANS-FACTORIAL CAR reporter;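 further: activators raise reporter mRNA above DMSO so AC50 marks induction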
# Method in brief: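 HepG2 cells transiently transfected with multiplexed GAL4-UAS reporter units expressing chimeric NR-Gal4 proteins; compound exposure 24 h. Reporter mRNA measured by RT-PCR, 6-FAM labelling, HpaI digestion and capillary electrophoresis; gain-of-signal fitted against DMSO baseline.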
# [13] = biological target: human Peroxisome Proliferator-activated Receptor delta (PPARd), PPARD (gene 5467) (UniProt Q03181); assay: ATG_PPARd_TRANS: Attagene TRANS-FACTORIAL HepG2 Assay for human Peroxisome Proliferator-activated Receptor delta (PPARd) (AID 2283002)
# Method in brief: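 HepG2 cells transiently transfected with multiplexed GAL4-UAS reporter units and exogenous chimeric NR-Gal4 proteins; 24 h compound exposure. Reporter mRNA measured by RT-PCR, 6-FAM labelling, HpaI digestion and capillary electrophoresis; gain of signal versus DMSO.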
# [14] = biological target: human Vitamin D Receptor (VDR), VDR (gene 7421) (UniProt P11473); assay: ATG_VDR_TRANS: Attagene TRANS-FACTORIAL HepG2 Assay for human Vitamin D Receptor (VDR) (AID 2283022)
# Method in brief: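 Transactivation by an exogenous VDR-Gal4 chimera in transiently transfected HepG2 cells was measured as reporter transcript level 24 hours after chemical treatment. RT-PCR products were analysed by capillary electrophoresis and fitted in the positive direction relative to DMSO.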
# [15] = ACEA_ER_AUC_viability: ACEA Biosciences xCELLigence Real-Time Cell Analysis on Estrogen Receptor Agonism for Viability (AID 2283782);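 further: continuous compound exposure with impedance area under curve over 80 h; hit means loss of impedance signal meaning reduced cell growth or viability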
# Method in brief: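 T-47D human breast cells in phenol red-free RPMI1640 with 10% charcoal-stripped FBS were dosed with an 8-point 1:4 dilution series from 100 uM top final concentration, in duplicate. Impedance-based growth was followed for 80 h; AUC analysed versus DMSO.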
# [16] = ATG_PPRE_CIS: Attagene CIS-FACTORIAL HepG2 Assay for human Peroxisome Proliferator-activated Response Element (PPRE) (AID 2282958; active means hit-call score of the fitted dose curve at least 0.9, where 1 is the maximum; inactive means score below 0.9); details: HepG2 PPRE cis-element reporter, Attagene transcription factor profiling; actives raise or lower the signal
# Method in brief: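 Cells are first transfected transiently with the multiplexed reporter library, then dosed for 24 h. Total RNA is reverse-transcribed, amplified, fluorescently end-labeled and HpaI-cut before capillary electrophoresis; activity is fitted bidirectionally against DMSO controls.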
# [17] = biological target: Oxysterols receptor LXR-beta (Homo sapiens) (UniProt P55055); assay: ATG_LXRb_TRANS: Attagene TRANS-FACTORIAL HepG2 Assay for human Liver X Receptor beta (LXRb) (AID 2282981); details: HepG2 Attagene TRANS GAL4-LXRb reporter, mRNA
# Method in brief: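 In this TRANS format, exogenous chimeric NR-Gal4 protein activity, not endogenous factors, drives reporter expression in transfected human HepG2 cells. Exposure lasted 24 h; reporter mRNA was read by fluorescent capillary electrophoresis.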
# [18] = CCTE_Harrill_HTTr_Viability_MCF7: CCTE's 6-hour Cell Viability Assessment for the High-Throughput Transcriptomics (HTTr) Platform, in MCF-7 cells cultured in DMEM + 10% fetal bovine serum, Harrill Lab (AID 2284010; active means hit-call score of the fitted dose curve at least 0.9, where 1 is the maximum; inactive means score below 0.9)
# Method in brief: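 MCF-7 cells in DMEM + 10% FBS, 384-well, exposed 6 h to an eight-point dilution series. Membrane integrity scored by high-content imaging of propidium iodide exclusion; bidirectional fit versus DMSO.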
# [19] = ATG_M_19_TRANS: Attagene TRANS-FACTORIAL HepG2 Assay for M19 Transcription Factor (Internal Marker) (AID 2282974); details: HepG2 Attagene TRANS-FACTORIAL M19 internal marker reporter
# Method in brief: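 Cells: human HepG2, transiently transfected with multiplexed reporter transcription units. Exposure: 24 h. Detection: RT-PCR of reporter mRNA with capillary electrophoresis. Analysis: gain-of-signal vs DMSO.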
# Oxysterols receptor LXR-alpha (Homo sapiens), sequence (Q13133 whole entry, looked up, the tested form may be a part): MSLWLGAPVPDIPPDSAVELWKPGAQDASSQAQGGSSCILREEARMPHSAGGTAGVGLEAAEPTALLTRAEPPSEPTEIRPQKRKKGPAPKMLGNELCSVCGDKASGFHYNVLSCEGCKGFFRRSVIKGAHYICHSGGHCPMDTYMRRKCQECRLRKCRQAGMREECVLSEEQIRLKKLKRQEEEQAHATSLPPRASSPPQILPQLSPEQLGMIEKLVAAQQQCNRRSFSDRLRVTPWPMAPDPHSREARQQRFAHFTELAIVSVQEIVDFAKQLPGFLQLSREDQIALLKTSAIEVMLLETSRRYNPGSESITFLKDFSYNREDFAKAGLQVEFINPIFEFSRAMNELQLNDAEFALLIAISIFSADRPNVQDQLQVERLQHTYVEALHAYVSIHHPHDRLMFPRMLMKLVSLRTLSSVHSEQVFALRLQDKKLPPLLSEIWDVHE
# human Vitamin D Receptor (VDR), VDR (gene 7421), sequence (P11473 whole entry, looked up, the tested form may be a part): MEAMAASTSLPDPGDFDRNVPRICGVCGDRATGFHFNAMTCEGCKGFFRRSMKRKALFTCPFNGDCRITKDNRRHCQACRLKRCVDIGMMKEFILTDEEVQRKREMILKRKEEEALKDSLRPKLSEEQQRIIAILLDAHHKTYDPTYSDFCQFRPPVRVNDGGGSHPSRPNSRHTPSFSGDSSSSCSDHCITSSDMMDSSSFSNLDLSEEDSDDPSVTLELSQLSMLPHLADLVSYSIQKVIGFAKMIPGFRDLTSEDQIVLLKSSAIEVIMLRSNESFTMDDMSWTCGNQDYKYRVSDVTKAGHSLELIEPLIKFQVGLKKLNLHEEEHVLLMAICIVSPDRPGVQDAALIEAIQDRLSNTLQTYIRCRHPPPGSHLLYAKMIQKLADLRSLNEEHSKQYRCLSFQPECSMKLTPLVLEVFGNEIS
# human RAR-related Orphan Receptor gamma (RORg), RORC (gene 6097), sequence (P51449 whole entry, looked up, the tested form may be a part): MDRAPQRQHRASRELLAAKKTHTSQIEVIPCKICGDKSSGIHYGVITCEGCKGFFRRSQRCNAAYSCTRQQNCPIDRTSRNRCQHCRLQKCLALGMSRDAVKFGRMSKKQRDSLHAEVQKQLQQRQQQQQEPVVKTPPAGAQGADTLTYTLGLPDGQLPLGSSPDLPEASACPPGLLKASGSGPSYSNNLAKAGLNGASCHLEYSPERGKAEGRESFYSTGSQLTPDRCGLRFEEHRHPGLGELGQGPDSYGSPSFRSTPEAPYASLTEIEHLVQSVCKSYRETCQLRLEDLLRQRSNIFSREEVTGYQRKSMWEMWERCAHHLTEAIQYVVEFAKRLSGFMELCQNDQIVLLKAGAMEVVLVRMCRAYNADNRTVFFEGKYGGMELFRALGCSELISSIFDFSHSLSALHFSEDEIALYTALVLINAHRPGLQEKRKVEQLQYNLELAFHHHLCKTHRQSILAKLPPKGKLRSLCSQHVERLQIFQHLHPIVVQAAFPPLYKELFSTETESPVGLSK
# Bile acid receptor (Homo sapiens), sequence (Q96RI1 whole entry, looked up): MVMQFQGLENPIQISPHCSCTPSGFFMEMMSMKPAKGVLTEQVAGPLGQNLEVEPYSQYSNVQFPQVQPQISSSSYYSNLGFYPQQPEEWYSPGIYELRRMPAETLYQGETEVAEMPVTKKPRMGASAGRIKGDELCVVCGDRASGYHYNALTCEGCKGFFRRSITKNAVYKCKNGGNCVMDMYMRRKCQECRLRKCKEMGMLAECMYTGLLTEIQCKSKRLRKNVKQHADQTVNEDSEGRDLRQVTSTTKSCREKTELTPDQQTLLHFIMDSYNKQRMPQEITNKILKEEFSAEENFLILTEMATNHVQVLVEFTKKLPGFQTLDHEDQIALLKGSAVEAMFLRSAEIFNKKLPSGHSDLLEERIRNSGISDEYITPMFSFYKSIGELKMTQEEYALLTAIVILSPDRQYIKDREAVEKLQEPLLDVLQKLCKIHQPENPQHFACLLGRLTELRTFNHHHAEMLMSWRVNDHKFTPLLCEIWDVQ
# Oxysterols receptor LXR-beta (Homo sapiens), sequence (P55055 whole entry, looked up, the tested form may be a part): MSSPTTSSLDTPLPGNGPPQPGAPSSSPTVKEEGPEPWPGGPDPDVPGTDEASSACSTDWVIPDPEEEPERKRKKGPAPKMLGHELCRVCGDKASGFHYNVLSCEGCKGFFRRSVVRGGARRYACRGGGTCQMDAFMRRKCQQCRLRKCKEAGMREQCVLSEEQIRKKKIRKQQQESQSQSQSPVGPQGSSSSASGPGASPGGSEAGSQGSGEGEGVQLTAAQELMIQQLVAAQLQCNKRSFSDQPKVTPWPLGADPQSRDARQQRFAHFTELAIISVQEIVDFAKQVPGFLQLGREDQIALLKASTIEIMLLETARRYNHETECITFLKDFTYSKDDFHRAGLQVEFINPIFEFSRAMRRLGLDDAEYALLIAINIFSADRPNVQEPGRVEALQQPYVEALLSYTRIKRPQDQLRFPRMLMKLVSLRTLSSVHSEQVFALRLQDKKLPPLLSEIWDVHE
# Glucocorticoid receptor (Homo sapiens), sequence (P04150 whole entry, looked up, the tested form may be a part): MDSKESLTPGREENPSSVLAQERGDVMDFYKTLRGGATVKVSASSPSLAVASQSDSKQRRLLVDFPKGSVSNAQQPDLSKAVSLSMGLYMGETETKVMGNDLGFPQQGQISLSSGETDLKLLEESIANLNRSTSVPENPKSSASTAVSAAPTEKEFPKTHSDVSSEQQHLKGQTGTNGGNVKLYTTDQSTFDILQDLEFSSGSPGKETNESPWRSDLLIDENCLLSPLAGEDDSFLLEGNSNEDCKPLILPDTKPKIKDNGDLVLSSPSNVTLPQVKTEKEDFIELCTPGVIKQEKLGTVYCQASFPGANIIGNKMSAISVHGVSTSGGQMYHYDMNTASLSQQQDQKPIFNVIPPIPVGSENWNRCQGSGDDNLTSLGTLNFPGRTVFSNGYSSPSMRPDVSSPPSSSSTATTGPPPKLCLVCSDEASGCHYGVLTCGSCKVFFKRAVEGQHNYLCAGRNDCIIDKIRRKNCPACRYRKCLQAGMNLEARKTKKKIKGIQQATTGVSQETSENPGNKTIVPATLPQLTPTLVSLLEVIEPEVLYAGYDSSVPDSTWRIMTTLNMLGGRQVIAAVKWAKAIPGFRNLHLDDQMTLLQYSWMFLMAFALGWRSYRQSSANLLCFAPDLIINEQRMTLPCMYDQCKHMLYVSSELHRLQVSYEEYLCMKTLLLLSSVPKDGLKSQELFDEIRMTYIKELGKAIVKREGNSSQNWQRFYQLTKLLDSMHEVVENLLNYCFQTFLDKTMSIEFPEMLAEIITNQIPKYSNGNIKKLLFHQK
# Cellular tumor antigen p53 (Homo sapiens), sequence (P04637 whole entry, looked up): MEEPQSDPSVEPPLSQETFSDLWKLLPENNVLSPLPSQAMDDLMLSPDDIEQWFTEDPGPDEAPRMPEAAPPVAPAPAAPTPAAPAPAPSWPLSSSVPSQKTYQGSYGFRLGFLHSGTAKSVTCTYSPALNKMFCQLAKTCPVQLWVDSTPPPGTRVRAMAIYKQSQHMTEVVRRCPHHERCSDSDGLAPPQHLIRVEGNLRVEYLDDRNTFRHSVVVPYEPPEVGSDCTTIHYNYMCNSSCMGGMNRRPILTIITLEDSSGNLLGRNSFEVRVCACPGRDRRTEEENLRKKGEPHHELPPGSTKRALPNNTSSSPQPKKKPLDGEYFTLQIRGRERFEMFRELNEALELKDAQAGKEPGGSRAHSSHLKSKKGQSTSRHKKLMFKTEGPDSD
# human RAR-related Orphan Receptor beta (RORb), RORB (gene 6096), sequence (Q92753 whole entry, looked up, the tested form may be a part): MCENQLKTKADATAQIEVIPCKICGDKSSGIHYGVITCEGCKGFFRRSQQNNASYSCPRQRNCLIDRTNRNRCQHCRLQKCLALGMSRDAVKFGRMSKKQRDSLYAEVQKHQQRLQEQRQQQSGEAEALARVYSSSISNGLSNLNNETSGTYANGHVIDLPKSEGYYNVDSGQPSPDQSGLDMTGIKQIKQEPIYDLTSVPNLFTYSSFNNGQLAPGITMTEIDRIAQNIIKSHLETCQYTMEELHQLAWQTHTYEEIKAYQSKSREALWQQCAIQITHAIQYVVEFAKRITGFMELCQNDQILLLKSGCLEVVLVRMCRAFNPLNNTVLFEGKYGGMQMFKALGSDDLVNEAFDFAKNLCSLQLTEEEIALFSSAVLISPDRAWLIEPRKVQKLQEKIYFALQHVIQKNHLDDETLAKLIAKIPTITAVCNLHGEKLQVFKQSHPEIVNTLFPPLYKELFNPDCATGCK
# human Peroxisome Proliferator-activated Receptor delta (PPARd), PPARD (gene 5467), sequence (Q03181 whole entry, looked up, the tested form may be a part): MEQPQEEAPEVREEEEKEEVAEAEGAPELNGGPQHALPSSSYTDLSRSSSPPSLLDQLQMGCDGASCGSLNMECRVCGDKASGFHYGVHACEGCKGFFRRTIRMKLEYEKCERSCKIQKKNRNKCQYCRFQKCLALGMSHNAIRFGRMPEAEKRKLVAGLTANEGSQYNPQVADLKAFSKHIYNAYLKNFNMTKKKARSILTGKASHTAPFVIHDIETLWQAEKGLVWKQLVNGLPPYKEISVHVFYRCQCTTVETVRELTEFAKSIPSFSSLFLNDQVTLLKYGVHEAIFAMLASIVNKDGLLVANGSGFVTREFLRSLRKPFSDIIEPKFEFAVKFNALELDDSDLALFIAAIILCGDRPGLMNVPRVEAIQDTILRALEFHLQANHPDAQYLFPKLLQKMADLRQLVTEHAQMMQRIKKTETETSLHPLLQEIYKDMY
# Nuclear receptor subfamily 1 group I member 3 (Homo sapiens), sequence (Q14994 whole entry, looked up, the tested form may be a part): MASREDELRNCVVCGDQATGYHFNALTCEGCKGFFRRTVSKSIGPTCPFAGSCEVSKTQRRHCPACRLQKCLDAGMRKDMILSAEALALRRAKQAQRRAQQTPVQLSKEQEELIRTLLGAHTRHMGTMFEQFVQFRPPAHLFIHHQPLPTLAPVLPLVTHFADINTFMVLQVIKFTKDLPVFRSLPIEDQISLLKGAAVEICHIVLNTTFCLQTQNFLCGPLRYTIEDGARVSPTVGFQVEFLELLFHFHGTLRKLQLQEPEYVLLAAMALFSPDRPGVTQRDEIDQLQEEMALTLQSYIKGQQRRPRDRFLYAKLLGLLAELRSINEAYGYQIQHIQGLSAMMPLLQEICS
smiles,measurement,setting,value
[Cl-].[Cl-].[Cl-].[Yb+3],outcome,[1],inactive
same,outcome,[2],inactive
same,outcome,[3],inactive
same,outcome,[4],inactive
same,outcome,[5],inactive
same,outcome,[6],inactive
same,outcome,[7],inactive
same,outcome,[8],inactive
Oc1ccc(C2(c3ccc(O)cc3)c3ccccc3-c3ccccc32)cc1,outcome,[9],inactive
same,outcome,[1],inactive
same,outcome,[10],inactive
same,outcome,[2],inactive
same,AC50,[3],17.2 µM (active)
same,AC50,[11],34.9 µM (active)
same,outcome,[6],inactive
same,AC50,[7],0.237 µM (active)
same,outcome,[8],inactive
CCCCCCCCCCCCCCCC[N+](C)(C)C,outcome,[12],inactive
same,outcome,[1],inactive
same,outcome,[2],inactive
same,outcome,[13],inactive
same,outcome,[4],inactive
same,outcome,[5],inactive
same,outcome,[14],inactive
same,AC50,[11],36.9 µM (active)
same,AC50,[15],10.9 µM (active)
O=CNC(N1CCN(C(NC=O)C(Cl)(Cl)Cl)CC1)C(Cl)(Cl)Cl (centres undefined),outcome,[16],inactive
same,outcome,[1],inactive
same,outcome,[10],inactive
same,outcome,[2],inactive
same,outcome,[17],inactive
same,outcome,[13],inactive
same,outcome,[14],inactive
same,outcome,[11],inactive
same,outcome,[8],inactive
same,outcome,[18],inactive
N#CCCCCC#N,outcome,[9],inactive
same,outcome,[16],inactive
same,outcome,[10],inactive
same,outcome,[17],inactive
same,outcome,[3],inactive
same,outcome,[5],inactive
same,outcome,[6],inactive
same,outcome,[8],inactive
same,outcome,[18],inactive
CC(C)COP(=O)(OCC(C)C)OCC(C)C,outcome,[9],inactive
same,outcome,[10],inactive
same,outcome,[3],inactive
same,outcome,[14],inactive
same,outcome,[11],inactive
same,outcome,[6],inactive
same,outcome,[7],inactive
same,outcome,[8],inactive
CN1C[C@H](C(=O)N[C@]2(C)O[C@@]3(O)[C@@H]4CCCN4C(=O)[C@H](Cc4ccccc4)N3C2=O)C=C2c3cccc4[nH]cc(c34)C[C@H]21,outcome,[9],inactive
same,outcome,[19],inactive
same,outcome,[1],inactive
same,outcome,[10],inactive
same,outcome,[17],inactive
same,outcome,[14],inactive
same,outcome,[11],inactive
same,outcome,[6],inactive
same,outcome,[7],inactive
same,AC50,[8],71.4 µM (active)
same,outcome,[8],inactive
